High-throughput results from PubChem BioAssay.
An excerpt weighted towards active compounds, which were near 3% of everything screened.
VDR inhibitor = Inhibitors of the vitamin D receptor (VDR): qHTS; Vitamin D3 receptor (Homo sapiens), P11473; VDR-SRC2-3 peptide fluorescence polarization, 2 h; Potency, µM, most hits filed as inhibitors; 0.93% of 400,000 active; AID 504847, 2011
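Reagent solutions, kept cold and dark, are dispensed first; compounds are then pinned in at 23 nl, plates briefly spun, and incubated 2 h at ambient temperature. Inhibition of VDR–SRC2-3 peptide binding is read by fluorescence polarization.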
KAT2A inh = qHTS Assay for Inhibitors of GCN5L2. Potency, µM (top dose mostly 58.9 µM), usual class: inhibitors. GCN5L2 HAT assay, ThioGlo1 CoA-SH fluorescence. 0.21% of 390,000 active. Histone acetyltransferase KAT2A (Homo sapiens), Q92830
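qHTS, 1536-well. 20nM enzyme, pH 7.5 HEPES/EDTA/Tween-20 buffer; 15 min compound preinc., RT. Start: 75uM H3(1-25), 70uM AcCoA, 50uM ThioGlo1. Read Ex340/Em540 at t=0 (autofluorescence flag) and t=20 min.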
USP1 inh = Inhibitors of USP1/UAF1: Primary Screen | Potency, µM (doses to about 57.1 µM), hits mostly inhibitors | 0.23% of 390,000 active | Ubiquitin carboxyl-terminal hydrolase 1 (Homo sapiens), O94782 | recombinant USP1/UAF1, Ub-Rhodamine cleavage fluorescence; also: nearly all actives have a fitted effect of over 60% in size
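1 nM enzyme complex + cpd, 15 min RT; start with Ub-Rho 150nM final; kinetic fluorescence ex 480/em 540, 6 reads q60 s. Buffer 50mM HEPES pH 7.8, 0.5mM EDTA, 0.1 mg/ml BSA, 1mM TCEP, 0.01% Tween-20.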
PLK1 PBD block = qHTS for Inhibitors of PLK1-PDB (polo-like kinase 1 - polo-box domain): Primary Screen; Serine/threonine-protein kinase PLK1 (Homo sapiens), P53350; Plk1 PBD binding of FITC phosphopeptide, fluorescence polarization; Potency, µM, most hits filed as inhibitors; 2.8% of 360,000 active; AID 720504, 2013; also: series mostly up to about 57 µM; nearly all actives have a fitted effect of over 65% in size
Target sequence (P53350 whole entry, looked up, the tested form may be a part): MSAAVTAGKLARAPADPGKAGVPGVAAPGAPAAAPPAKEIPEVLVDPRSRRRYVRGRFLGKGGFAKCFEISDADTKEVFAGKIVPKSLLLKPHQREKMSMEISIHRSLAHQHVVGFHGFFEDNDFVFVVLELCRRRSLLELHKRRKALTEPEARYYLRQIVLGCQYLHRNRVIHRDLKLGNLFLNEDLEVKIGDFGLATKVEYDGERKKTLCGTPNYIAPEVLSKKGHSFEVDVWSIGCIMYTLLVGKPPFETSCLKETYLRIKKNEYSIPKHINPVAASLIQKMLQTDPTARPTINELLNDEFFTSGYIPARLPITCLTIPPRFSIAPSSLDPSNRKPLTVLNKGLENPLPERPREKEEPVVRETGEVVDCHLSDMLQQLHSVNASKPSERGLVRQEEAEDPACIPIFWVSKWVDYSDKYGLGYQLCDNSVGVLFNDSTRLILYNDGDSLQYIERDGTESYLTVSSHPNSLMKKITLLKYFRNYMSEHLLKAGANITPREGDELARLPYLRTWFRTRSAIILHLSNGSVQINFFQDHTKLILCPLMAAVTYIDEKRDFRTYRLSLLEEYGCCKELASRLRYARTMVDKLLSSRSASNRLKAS
PTAP TSG101 blk = qHTS Assay for Iinhibitors of HIV-1 Budding by Blocking the Interaction of PTAP/TSG101; Fluorescence polarization, FITC-PTAP peptide / Tsg101 binding; Potency, µM (doses to about 115 µM), hits mostly inhibitors; 340,000 tested, under 10 active; AID 493005, 2010; active = well fitted inhibition curve with a large enough effect in the main read-out, with a control signal flat, not every such curve was filed as active; inconclusive = small, poorly fitted or top-dose-only effect, or effect the other way, or a change in a side signal; inactive = no such curve, though single readings can be large or run the other way
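Steps: Tsg101 binding domain dispensed (10 uM final), compounds pinned in DMSO, FITC-labeled PTAP-motif peptide added (50 nM final); after 20 min binding at room temperature, polarization measured.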
Large screens that a line does not name were inactive. Unless noted, calls follow the shape of the dose curve; as a rule, active = well fitted curve in the direction sought with a large enough effect; inconclusive = small, poorly fitted or top-dose-only effect, or another doubt; inactive = no such curve, though single readings can be large; an effect the other way counts as inactive or inconclusive.

COc1c(OC(C)=O)c(=O)n2c3ccccc3c3ccnc1c32	PLK1 PBD block 24µM
O=C1C(=C2CCCCC2)SC(=S)N1Cc1ccco1	VDR inhibitor inconclusive, PLK1 PBD block 21µM
C=Cc1ccc(Cn2nc(-c3ccc(C)c(S(=O)(=O)N(CC)CC)c3)ccc2=O)cc1	none (no result: PLK1 PBD block, PTAP TSG101 blk)
Cc1ccc(C)c(-n2nnc3ccccc3c2=O)c1	none (no result: VDR inhibitor, KAT2A inh, PTAP TSG101 blk)
c1ccc(Nc2nc(N3CCCCC3)nc(N3CCCCC3)n2)cc1	PLK1 PBD block 21.2µM
C=CS(=O)(=O)c1sc(Cl)c(N2CCOCC2)c1[N+](=O)[O-]	VDR inhibitor inconclusive, KAT2A inh inconclusive, PLK1 PBD block 0.53µM
COc1ccccc1NC(=O)CC(=O)Nc1ccccc1OC	none
COc1ccccc1C(=O)NCCC(=O)NCc1cccs1	none
Cc1c(C#N)c2ccccc2n1CC(=O)N1CCCC1	VDR inhibitor inconclusive, PLK1 PBD block 30µM
CSc1cc(-c2ccc(Cl)cc2)c(C(=O)NN)s1	VDR inhibitor inconclusive
CC(=O)N/C(=C\c1ccccc1)C(=O)OC(C)C(=O)c1ccccc1 (stereo unspecified)	none
CCCn1c2ccccc2c2cnn(CC(=O)N3CCC(C(=O)OCC)CC3)c(=O)c21	none (no result: PLK1 PBD block, PTAP TSG101 blk)
C=CC[C@H]1CC(Cc2ccccc2)=C[C@H](CC=C)N1	VDR inhibitor inconclusive, PLK1 PBD block 23.8µM
COc1ccc(C(=O)NCCSc2ccccc2)cc1OC	VDR inhibitor 35.5µM, PLK1 PBD block 3.36µM
Cc1ccc(C(=O)NNc2cc(N3CCCC3)nc(N3CCCC3)n2)cc1	USP1 inh 14.1µM
Cc1ccccc1-n1ncc2c1CC(C)(C)CC2NC(=O)c1cn[nH]c1C (stereo unspecified)	VDR inhibitor inconclusive, PLK1 PBD block 30µM
CCc1cc2c(SCC#N)ncnc2s1	PLK1 PBD block 27µM
O=C(Nc1cc(S(=O)(=O)N2CCOCC2)ccc1N1CCCC1)c1ccc(F)cc1	VDR inhibitor 39.8µM, USP1 inh inconclusive, PLK1 PBD block 9.47µM
O=[N+]([O-])c1cccc(OCc2cn3cccnc3n2)c1	PLK1 PBD block 27µM
COc1ccccc1C(=O)Nc1cccc(C(=O)OCc2cc(=O)n3c4c(sc3n2)CCCC4)c1	none (no result: PLK1 PBD block, PTAP TSG101 blk)
COc1ccc2nc(N3C(=O)C(O)=C(C(=O)c4ccco4)C3c3ccc(C)o3)sc2c1 (stereo unspecified)	VDR inhibitor inconclusive, PLK1 PBD block 18.9µM
COc1ccc(-n2c(=O)c3ccc(C(=O)NCc4ccc(C)cc4)cc3n(Cc3ccc(F)cc3Cl)c2=O)cc1	none (no result: PLK1 PBD block, PTAP TSG101 blk)
Cc1ccc(CNC(=O)CS(=O)(=O)c2cccc3nsnc23)cc1	USP1 inh inconclusive (no result: PLK1 PBD block, PTAP TSG101 blk)
O=C(Nc1ccc(Cl)cc1)[C@@H]1[C@@H]2C(=O)N(c3ccc(Cl)cc3)C(=O)[C@@H]2[C@H]2C=CC=NN21	VDR inhibitor inconclusive, PLK1 PBD block 24µM
O=S(=O)(c1ccc(C(F)(F)F)cc1)N1CCN(c2nc(-c3cccs3)nc3ccccc23)CC1	none (no result: KAT2A inh, USP1 inh, PLK1 PBD block, PTAP TSG101 blk)
Cc1ccccc1OCC(=O)NN1CCN(C)CC1	none
O=C(OCc1cnc(Cl)s1)c1c(F)cccc1F	PLK1 PBD block 24µM
Fc1ccccc1NC(=S)NCCc1ccc(Cl)cc1	none
